Sfp inh: blocks B. subtilis Sfp PPTase activity; Biochemical Sfp PPTase activity, qHTS; Potency, µM, usual class: inhibitors; actives 3.5% (n = 310,000);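 further: the enzyme is Sfp with the accession as filed and its product quenches rhodamine fluorescence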
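Sfp 15 nM + cpd, 15 min RT; start w/ rhodamine-CoA 5 uM, BHQ-2-YbbR 12.5 uM (final); 50 mM Hepes pH 7.6, 10 mM MgCl2, 0.01% NP-40, 0.01% BSA; read 525/598 nm at 0 and 30 min.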
PLK1 PBD inh: blocks phosphopeptide binding to human PLK1 polo-box domain | P53350 | Plk1 PBD binding of FITC phosphopeptide, fluorescence polarization | Potency, µM, hits mostly inhibitors | actives 2.8% (n = 360,000); further: series mostly up to about 57 µM; nearly all actives have a fitted effect of over 65% in size
Target sequence (P53350 whole entry, looked up, the tested form may be a part): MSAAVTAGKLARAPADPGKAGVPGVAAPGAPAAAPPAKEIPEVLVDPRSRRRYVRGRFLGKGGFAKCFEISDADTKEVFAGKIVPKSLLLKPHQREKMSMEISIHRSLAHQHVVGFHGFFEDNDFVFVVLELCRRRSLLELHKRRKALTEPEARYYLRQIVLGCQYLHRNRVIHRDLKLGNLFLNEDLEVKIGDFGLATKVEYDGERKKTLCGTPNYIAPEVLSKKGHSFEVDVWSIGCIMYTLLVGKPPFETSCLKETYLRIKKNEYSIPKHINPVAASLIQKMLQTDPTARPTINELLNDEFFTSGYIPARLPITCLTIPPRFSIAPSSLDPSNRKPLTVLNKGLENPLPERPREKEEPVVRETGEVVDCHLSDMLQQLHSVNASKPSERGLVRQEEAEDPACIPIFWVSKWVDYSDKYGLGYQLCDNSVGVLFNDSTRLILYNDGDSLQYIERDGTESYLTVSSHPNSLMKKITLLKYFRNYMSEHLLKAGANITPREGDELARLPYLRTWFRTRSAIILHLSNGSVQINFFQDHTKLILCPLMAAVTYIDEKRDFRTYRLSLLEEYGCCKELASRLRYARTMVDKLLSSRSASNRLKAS
HP1b chromo inh: HP1-beta chromodomain-methylated histone interaction inhibition. Potency, µM (highest dose often 114 µM), hits mostly inhibitors. AID 540317. actives 0.56% (n = 390,000). AlphaScreen HP1-beta / biotin-H3K9me3 peptide binding; further: nearly all actives have a fitted effect of over 70% in size
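AlphaScreen: HP1-beta (50 nM) preformed 30 min with biotin-H3(1-18)K9me3 peptide (50 nM) in PBS pH 7.4, 0.01% Tween-20. Compound added for 30 min at RT, then streptavidin donor/nickel chelate acceptor beads (10 ug/mL) for 30 min.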
BAZ2B inh: BAZ2B (human) inhibition | Potency, µM (highest dose often 114 µM), hits mostly inhibitors | actives 4.4% (n = 360,000) | AlphaScreen BAZ2B-H3K14Ac peptide displacement | Q9UIF8; further: nearly all actives have a fitted effect of over 60% in size
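BAZ2B (50 nM) with biotin-H3(5-23)K14Ac peptide (50 nM) in PBS pH 7.4, 0.01% Tween-20, preformed 30 min, then compound 30 min at room temperature; top concentration 110uM. AlphaScreen streptavidin donor/nickel chelate acceptor beads (10 ug/mL final), 20 min dark, signal read.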
G9a block: blocks human histone lysine methyltransferase G9a; actives 8.8% (n = 350,000); Potency, µM (doses to about 102 µM), usual class: inhibitors; Q96KQ7; G9a H3K9 monomethylation, AlphaScreen, 2 h; further: nearly all actives have a fitted effect of over 75% in size
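Methyltransferase reactions run at room temperature for 2 h (20 nM enzyme, 500 nM biotin-H3K9 peptide, 20 uM SAM) after a 15 min compound preincubation; product detected by AlphaScreen beads and anti-H3K9me1 antibody.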
JMJD2A Tudor: blocks the human JMJD2A Tudor domain | O75164 | AlphaScreen JMJD2A-Tudor / H3K4me3 peptide binding | Potency, µM (series often up to 114 µM), actives largely listed as inhibitors | actives 4.4% (n = 390,000) | AID 504339; further: nearly all actives have a fitted effect of over 50% in size
A number is an active result; 0 = inactive; ? = inconclusive; - = no result given; [ ] = another dose, or the depositor's remark. Rows were chosen to be rich in hits. Some 12% of all compounds tested hit in one or more screens of this group. The call rests on the fitted dose curve; in most records, active means well fitted curve in the direction sought with a large enough effect; inconclusive means small, poorly fitted or top-dose-only effect, or another doubt; inactive means no such curve, though single readings can be large; an effect the other way counts as inactive or inconclusive.

SMILES	Sfp inh	PLK1 PBD inh	HP1b chromo inh	BAZ2B inh	G9a block	JMJD2A Tudor
Cc1ccc(C(=O)C[n+]2ccc(Cc3ccccc3)cc2)cc1	0	0	0	0	44.7µM	0
C=CCNC(=S)/N=c1/scc(C)n1C	0	0	0	0	0	0
CC(=O)Nc1ccc(SCC(=O)Nc2cc(C)on2)cc1	?	23.8µM	0	0	44.7µM	0
Cc1ccc(S(=O)(=O)c2c(N)n(CCCN(C)C)c3nc4ccccc4nc23)cc1	0	0	0	0	0[12.7 µM]	0
CC(=O)N1CCN(S(=O)(=O)c2cccc(C(=O)Nc3ccccc3N3CCCC3)c2)CC1	-	0	0	0	0[0.501 µM]	0
O=C(O)CSc1nnc(CNc2ccc(Cl)cc2)n1Cc1ccccc1	0	27µM	0	?	0[2.33 µM]	79µM
Cc1cnc(C(=O)O)c[n+]1[O-]	0	-	-	-	0[12.7 µM]	-
Cc1cccc(C)c1OCC(O)CNC(C)C (centres undefined)	0	0	0	?	?	0
CC(C)N=C1NN=C(c2ccc(F)cc2)CS1	56µM	0	0	0	?	0
COc1ccc(N2CCN(C3CCCN(C(=O)CCN4CCCCO4)C3)CC2)cc1 (centres undefined)	0	0	0	0	0[12.7 µM]	0
O=C1CC(=O)N(Cc2ccco2)C(=S)N1	22.4µM	21.2µM	0	20µM	8.91µM	56.2µM
CCOc1ccc(-c2c(C)nn3c(C)c(C(=O)NCc4ccc(Cl)cc4)cnc23)cc1OCC	-	-	0	0	0	0
CCOC(=O)Cc1cc(=O)c2c(=O)n(-c3ccccc3)[nH]c2[nH]1	0	0	0	0	0	?
CCN1CCN(c2ccc(NC(=O)c3ccc(Cl)c(N4CCCC4=O)c3)cc2)CC1	0	0	0	0	?	0
CCOc1cc(/C=N/O)ccc1OCc1ccc(F)cc1	0	24µM	?	0	0	28µM
Cc1cc(C(=O)NCC(c2ccco2)N2CCCC2)c2ccccc2n1 (centres undefined)	-	0	0	0	0	0
COc1ccc(N2CCN(C3CCCN(Cc4ccc(F)c(F)c4)C3)CC2)cc1 (centres undefined)	0	0	0	?	45µM	?
Cc1c(O)c(=O)ccn1Cc1ccccc1	0	0	0	?	31.6µM	0
CCc1nn(CC(=O)NCCCN2CCOCC2)c(=O)c2cc3cc(F)ccc3n12	0	0	0	0	50.1µM	0
CCN(CC)S(=O)(=O)c1ccc(N2CCOCC2)c(NC(=O)c2ccc(C#N)cc2)c1	0	0	0	?	11.2µM	0
CCOc1ccccc1NC(=O)C1=C(C)Nc2ncnn2C1c1ccco1 (centres undefined)	-	-	0	0	0	0
O=C(OCC#CCSc1nnc(-c2cccc3ccccc23)o1)c1ccccc1	-	-	-	-	-	0
COc1ccc(C(C[N+](=O)[O-])c2c(C)cc3ccccn23)cc1 (centres undefined)	0	0	0	?	35.5µM	?
O=C(O)c1cccc(NC2=C(N3CCOCC3)C(=O)c3ccccc3C2=O)c1	0	0	0	?	2.8µM	0
C=CCn1c(-c2cccn(Cc3ccc(Cl)cc3)c2=O)n[nH]c1=S	0	0	0	0	4.5µM	10µM
SMILES	Sfp inh	PLK1 PBD inh	HP1b chromo inh	BAZ2B inh	G9a block	JMJD2A Tudor
CCN1C(=O)C2(C(C(=O)c3ccc(C)o3)=C(O)C(=O)N2CCCN2CCOCC2)c2ccccc21 (centres undefined)	2.51µM	0	0	0	?	0
COc1ccc(C(=O)C(=NNc2ccccc2)c2ccc(OC)cc2)cc1	-	0	?	-	-	45µM
COc1cc2nc(Nc3ccc(C)c(Cl)c3)nc(N)c2cc1OC	45µM	0	0	?	50µM	0
Oc1ccc(F)c(CN2CCN(c3ncc(Cc4ccccc4)cn3)CC2)c1	-	0	-	-	-	-
COc1cc(/C=C2\SC(=S)N(Nc3ncc(C(F)(F)F)cc3Cl)C2=O)ccc1O	?	0	?	35.5µM	39.8µM	?
N#CCCN(C(=O)COC(=O)c1ccc2ccccc2n1)c1ccccc1	-	0	0	0	0[2.33 µM]	0
CN(CC(=O)NCCc1ccc(S(N)(=O)=O)cc1)CC(=O)Nc1cccc(F)c1	-	0	0	0	0	0
COc1ccc(N2C(=O)CC(NNC(=O)c3cccnc3)C2=O)cc1 (centres undefined)	0	0	0	0	?	0
COc1ccc(-c2nsc(SCC(=O)NCc3ccc4c(c3)OCO4)n2)cc1	0	0	0	0	25µM	0
N#Cc1c(/N=C/N2CCOCC2)sc2c1CCCCC2	0	21.2µM	?	0	?	?
O=C(c1csnn1)N1CCC2(CCN(Cc3ccccc3)CC2)CC1	0	-	-	-	0[12.7 µM]	-
CCn1c(SCC(=O)N/N=C/C=C/c2ccco2)nnc1-c1ccccc1	0	0	0	?	15.8µM	?
CN(C)S(=O)(=O)c1ccc(NC(=O)CSc2nnnn2C)cc1	?	0	0	0	32µM	0
COCCN(C(=O)CSCC(=O)Nc1cccc(C)c1)c1c(N)n(Cc2ccccc2)c(=O)[nH]c1=O	-	0	0	0	0[2.33 µM]	0
OCCNc1cnc2ccccc2n1	0	12µM	0	0	0	0[11.4 µM]
O=C(COc1ccccc1[N+](=O)[O-])N/N=C/c1ccc(O)c([N+](=O)[O-])c1	0	0	?	0	50µM	0
CC(=O)c1ccc(Nc2nc(C(C)N)cs2)cc1 (centres undefined)	-	0	-	-	-	-
COc1cc(/C=N/n2cnn(Cc3ccccc3Cl)c2=S)cc(OC)c1OC	?	?	0	0	31.6µM	0
COc1ccc(NC(C)=O)cc1S(=O)(=O)NC(C)c1ccc(-n2ccnc2)cc1 (centres undefined)	-	0	0	0	0	0
Nc1cc2c(cc1[N+](=O)[O-])OCO2	0	0	0	56.2µM	50.1µM	?
COc1ccccc1CNC(=O)c1ccc(CSc2nc3ccncc3n2Cc2ccccc2C)cc1	-	-	0	0	?	0
O=C1/C(=C\c2ccco2)CCC/C1=C\c1ccco1	11µM	0	45µM	45µM	?	45µM
C=CCc1ccc(OCCOCCN(C)C)c(OC)c1	0	0	?	?	4µM	1.6µM
O=C(O)Cc1c(C(=O)O)[nH]c2ccc(C(=O)O)cc12	0	0	0	?	50.1µM	0
COc1cc(CNCCc2ccc(S(N)(=O)=O)cc2)ccc1OCc1ccc(Cl)cc1	0	0	0	0	-	0
Cc1cc(C(=O)O)ccc1N=Cc1c(O)ccc2ccccc12	0	?	0	0	2.5µM	?
CCOC(=O)c1sc(N2C(=O)c3oc4ccc(F)cc4c(=O)c3C2c2ccc(O)cc2)nc1C (centres undefined)	-	-	0	0	0	0

Screening results (PubChem BioAssay)
